# Measured values published in PubChem BioAssay AID492952 (Southern Research Specialized Biocontainment Screening …, 2010).
# Among all 2,300 compounds or so, about 1,500 (65%) were called active. The rule behind the calls is not given here. So high a share suggests a set chosen from earlier hits. Some of the results follow. Entries with a potency or affinity are not part of this list.
# Assay: replicating M. tuberculosis growth inhibition, dose response, non-replicating M. tuberculosis project, H37Rv (AID 492952);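 note: Mycobacterium tuberculosis grown in culture; growth inhibition read after a week of incubation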
# Conditions: series mostly up to 50 µM
row,Structure (SMILES),outcome
1,CC(C)CNc1nc(=S)nc(N(C)C)[nH]1,inactive
2,COc1ccc(S(=O)(=O)NCc2ccc3c(c2)cc(C)n3C)cc1,inactive
3,COc1ccc2cc(C(=O)NCc3ccccc3CN3CCCC3)ccc2c1,inactive
4,CC(NC(=O)OCc1ccccc1)c1ccccc1 (stereo not drawn),inactive
5,CCOC(=O)c1c(-c2ccccc2)csc1NC(=O)CCN1CCOCC1,inactive
6,CCCCn1nnc(NC(=O)COc2ccc(Cl)c(C)c2)n1,inactive
7,O=c1c2c([N+](=O)[O-])cc([N+](=O)[O-])cc2nc2ccccn12,inactive
8,COc1cc(Cl)cc(/C=N/NC(N)=O)c1O,inactive
9,CCSc1nc(O)c(C2OC(=O)c3c2ccc(OC)c3OC)c(=O)n1-c1ccccc1 (stereo not drawn),inactive
10,NCCNc1ccc([N+](=O)[O-])c2cccnc12,inactive
11,C/C(=N/NC(=O)c1ccco1)c1ccc(Br)s1,inactive
12,C/C(=N\NC(=O)c1ccco1)c1cc(Cl)sc1Cl,inactive
13,Cc1cccnc1NC(=O)COc1ccc2oc3c(c2c1)CCCC3,inactive
14,CCOC(=O)N1CCN(c2cc(C)c([N+](=O)[O-])cc2F)CC1,inactive
15,Cc1ccc(NC(=O)c2noc(C(C)C)c2[N+](=O)[O-])cc1,inactive
16,O=c1ccn(-c2ccccc2)[nH]1,inactive
17,Cc1ccnc(-n2sc3ccccc3c2=O)n1,inactive
18,COc1ccc(OCc2n[nH]c(=S)o2)cc1,inactive
19,O=c1oc(-c2ccccc2[N+](=O)[O-])nc2ccccc12,inactive
20,C=CC(=O)Oc1ccc(N2Cc3ccccc3C2=O)cc1,inactive
21,CN1CCN(Cc2cc(C(C)(C)C)c(O)c(C(C)(C)C)c2)CC1,inactive
22,CCCN1C(=O)SC(CC(=O)Nc2ccccc2)C1=O (stereo not drawn),inactive
23,CCCn1c(O)c(N=NC(=O)c2ccco2)c2ccccc21,inactive
24,C/C(=N\NC(=O)c1ccccc1)c1nc2ccccc2n1C,inactive
25,CCCCn1c(N)c(-c2nc3ccccc3o2)c2c([N+](=O)[O-])nn(CC)c(=O)c21,inactive

row,Structure (SMILES),outcome
1,Cc1cc(C)c(OCC(=O)Nc2nnc(-c3ccco3)o2)c(C)c1,inactive
2,Cc1cccc(CSc2nnc(-c3ccco3)o2)c1,inactive
3,CN(/N=C/c1ccc([N+](=O)[O-])o1)c1ccccc1,inactive
4,CC1=CN2C(=N)/C(=C/c3ccc([N+](=O)[O-])o3)C(=O)N=C2S1,inactive
5,Cc1cc(C)n(-c2ccc(C(=O)OCC(=O)Nc3cc(Cl)ccc3[N+](=O)[O-])cc2)n1,inactive
6,COC(=O)C1=C(C)N(CC2CC2)C(=NCc2cccc(Cl)c2)N[C@H]1c1ccccc1,inactive
7,CCCC(C)C(=O)Nc1ccc(Cl)cn1 (stereo not drawn),inactive
8,CC(C(=O)OCC(=O)c1ccccc1)N1C(=O)C2C3CCC(C3)C2C1=O (stereo not drawn),inactive
9,CC(Cc1ccccc1Sc1ccccc1)N(C)C (stereo not drawn),inactive
10,CN1CCN(/N=C/c2ccc(-c3ccc([N+](=O)[O-])cc3Cl)o2)CC1,inactive
11,Cc1ccc(-c2ccc(/C=N/NC(=O)CN3CCCC3)o2)cc1Cl,inactive
12,COc1ccccc1-n1c(=O)oc2ccc(Cl)cc2c1=O,inactive
13,COc1ccc(Cl)cc1N=Cc1c(O)c2ccccc2oc1=O,inactive
14,O=C(N/N=C\c1ccccc1OCc1ccccc1)c1ccco1,inactive
15,O=C(N[C@@H]1C[C@H]2CC[C@@H]1C2)c1ccco1,inactive
16,Cc1ccc(C(=O)NCCOc2cccc(C)c2)cc1,inactive
17,O=C1CC(N2CCN(Cc3ccccc3)CC2)C(=O)N1CCc1ccccc1 (stereo not drawn),inactive
18,CCN1CCN(C(=O)CN(Cc2ccccc2)S(C)(=O)=O)CC1,inactive
19,CCCCNC(=O)N1CCc2ccccc2C1,inactive
20,O=C(NCc1ccccc1CN1CCCC1)c1cc2ccccc2o1,inactive
21,O=C(CCS(=O)(=O)Cc1ccccc1)Nc1ncc([N+](=O)[O-])s1,inactive
22,O=C(N/N=C/c1c(O)ccc2ccccc12)c1ccc(Br)o1,inactive
23,CCCCN(C)C(=O)c1cc2cc3ccc(OC)cc3nc2s1,inactive
24,O=C(NCC1CCCCC1)c1ccco1,inactive
25,O=C(CNC(=O)c1ccccc1F)OCc1csc(-c2ccccc2)n1,inactive

row,Structure (SMILES),outcome
1,CCCOC(=O)c1ccc(OC(=O)c2ccco2)cc1,inactive
2,C/C(=N/NC(=O)c1cccc(C)c1)c1c(O)cc(C)oc1=O,inactive
3,COc1cccc(NC(=O)c2ccc(-c3ccc([N+](=O)[O-])cc3)o2)c1,inactive
4,O=C(Nc1ncc([N+](=O)[O-])s1)c1cccs1,inactive
5,O=C1/C(=C\c2ccco2)SC(=S)N1c1ccc(O)cc1,inactive
6,O=C(NNC1=C(C(=O)C(F)(F)F)CCC1)c1ccccc1Cl,inactive
7,Cc1c(Cl)cccc1NC(=O)C1COc2ccccc2O1 (stereo not drawn),inactive
8,Cc1ccccc1C(=O)NNc1ccc([N+](=O)[O-])cc1,inactive
9,O=C(c1cccc2cccc(O)c12)N1CCCCC1,inactive
10,O=C(COc1ccc2ccccc2c1)N1CCCC1,inactive
11,Cc1ccc(C(=O)N/N=C/c2cccc3ccccc23)cn1,inactive
12,CCN(CC)CCSc1nnc2c3cc(C)ccc3n(Cc3ccccc3)c2n1,inactive
13,Cc1ccc(NC(=O)C2CC2c2ccccc2)cc1 (stereo not drawn),inactive
14,O=C(CCSc1nnc(-c2ccncc2)o1)Nc1cccc(Cl)c1,inactive
15,N#Cc1ccc(CSc2nnc(-c3cccnc3)o2)cc1,inactive
16,Cc1nnc(SCCC(=O)Nc2ccc(Cl)cc2)o1,inactive
17,CCOC(=O)CN1NC2(CCC(C)CC2)NC1=S (stereo not drawn),inactive
18,O=c1c2c([N+](=O)[O-])cc([N+](=O)[O-])cc2sn1-c1ccc(Br)cc1,inactive
19,O=c1c2cc(Cl)ccc2nc(-c2ccccc2Cl)n1O,inactive
20,O=[N+]([O-])c1ccc2nc(SCc3cn4cc(Cl)ccc4n3)[nH]c2c1,inactive
21,Cc1nc2ccc(Cl)cc2nc(C)/c1=N\O,inactive
22,O=C(NNc1nc2ccccc2s1)c1ccc(F)cc1,inactive
23,CC(C)CCC1=NN(C(=O)c2ccco2)C(O)(C(F)(F)F)C1 (stereo not drawn),inactive
24,CCOC(=O)C1(CC2CCCCO2)CCN(Cc2nccn2-c2ccc(OC)cc2)CC1 (stereo not drawn),inactive
25,NNC(=O)COc1cccc(Oc2ccccc2)c1,inactive

row,Structure (SMILES),outcome
1,CCCCNS(=O)(=O)c1ccc(OCC(=O)OC)cc1,inactive
2,COC(=O)c1ccc(OCC(=O)c2cccc(OC)c2)cc1,inactive
3,C=CCOC(=O)c1ccc(-n2cnc(C)n2)nc1,inactive
4,CCn1cc(/C=N\NC(=O)c2ccc(F)cc2)cn1,inactive
5,O=C(c1cc(F)ccc1F)C1CCCN(Cc2ccc3nonc3c2)C1 (stereo not drawn),inactive
6,Cc1ccc(NC(=S)C2=C(O)c3sccc3N(C)S2(=O)=O)cc1,inactive
7,COc1ccc(CC(=O)Nc2nccs2)cc1OC,inactive
8,O=C(Nc1sc2c(c1C(=O)O)CCCCC2)c1ccccc1F,inactive
9,N#Cc1ccsc1NC(=O)c1ccc(Cl)c([N+](=O)[O-])c1,inactive
10,O=C1NC(=O)N(Cc2ccco2)C(=O)/C1=C\c1cccn1CCOc1ccc(Cl)cc1,inactive
11,Cc1cc(Br)ccc1OCCCCN1CCC(C)CC1,inactive
12,CCCCCOc1ccc(CSC2=NCCN2)cc1[N+](=O)[O-],inactive
13,C=CCN(CC=C)CC(=O)Nc1ccc(S(N)(=O)=O)cc1,inactive
14,NC(=O)CN1CCN(C2CC(=O)N(CCc3ccccc3)C2=O)CC1 (stereo not drawn),inactive
15,COC(=O)c1cccc(COC(=O)c2cc3ccccc3oc2=O)c1,inactive
16,O=C(COC(=O)C1CC2C=CC1C2)Nc1ccccc1 (stereo not drawn),inactive
17,CCC(C)n1c(=S)[nH]c2ccccc2c1=O (stereo not drawn),inactive
18,O=c1oc2ccccc2c2c1nnn2CCO,inactive
19,CCOC(=O)c1sc(NC(=O)CCN2CC(C)OC(C)C2)c(C(=O)OCC)c1C (stereo not drawn),inactive
20,OCC1(CCOc2ccccc2)CCN(Cc2cc(Cl)ccc2O)CC1,inactive
21,O=[N+]([O-])c1ccc(-c2nc3ccc([N+](=O)[O-])cc3[nH]2)cc1,inactive
22,c1ccc(OCc2nn3c(-c4ccccn4)nnc3s2)cc1,inactive
23,O=[N+]([O-])c1ccc2nc(SCc3cn4ccccc4n3)[nH]c2c1,inactive
24,C/C(=N/NC(=O)c1cc2ccccc2cc1O)C1C(=O)c2ccccc2C1=O,inactive
25,O=C(NCC1CCCCC1)c1ccc([N+](=O)[O-])cc1,inactive

row,Structure (SMILES),outcome
1,Nc1c(Cl)cc(Cl)cc1C(=O)OCC(=O)N1CCCC1,inactive
2,O=C(COC(=O)c1ccc(Br)o1)NC1CCCCC1,inactive
3,Oc1ccc2cc(Br)ccc2c1CN1CCCC1,inactive
4,O=C(CCSc1ccc(Cl)cc1)NC1CCCC1,inactive
5,CCCOC(=O)NC1CCS(=O)(=O)C1 (stereo not drawn),inactive
6,CCCCN(C/C=C/c1ccccc1OC)Cc1ccccc1,inactive
7,CCOC(=O)C1CCN(Cc2ccc(-c3ccccc3)cc2)CC1,inactive
8,CC(C)N=C1SC(CC(=O)Nc2ccccc2)C(=O)N1C(C)C (stereo not drawn),inactive
9,O=C(COC(=O)c1ccccc1Br)Nc1ccccc1F,inactive
10,CCOC(=O)C1=C(C)NC(=O)NC1c1ccc(-c2ccc(F)cc2)o1 (stereo not drawn),inactive
11,Fc1ccc(-c2nnc(-c3ccc(F)cc3)o2)cc1,inactive
12,CCC(C)(C)NC(=O)c1ccc(Br)o1,inactive
13,CCC(=O)c1ccc(OC(=O)c2ccc(Br)o2)cc1,inactive
14,O=C(NC1CCCC1)c1nc2c(nnn2Cc2cccc(Cl)c2)c(=O)[nH]1,inactive
15,COc1ccc(O)c(C(=O)CC(=O)c2ccc(F)cc2)c1,inactive
16,NC(=O)c1cccnc1Nc1cccc(F)c1,inactive
17,c1ccc(-c2noc(CC3CCCCC3)n2)nc1,inactive
18,Sc1oc(-c2ccccc2)cc1C=Nc1ccccc1,inactive
19,COc1ccc(NC(=O)CO/N=C2/CCCc3nonc32)c(OC)c1,inactive
20,O=C(N/N=C/c1ccccc1O)c1cccc(C(F)(F)F)c1,inactive
21,O=C(N/N=C/c1cc(Br)cc(Br)c1O)c1cccc(N2CCCC2=O)c1,inactive
22,O=C(COC(=O)c1ccccc1)NC12CC3CC(CC(C3)C1)C2,inactive
23,CCCNC(=O)OCC12CC3CC(CC(C3)C1)C2,inactive
